# High-throughput results from PubChem BioAssay.
# Rows were chosen to be rich in hits. Some 8.9% of all compounds tested hit in one or more screens of this group.
# DRD3 agonist: qHTS of D3 Dopamine Receptor Agonist: qHTS; D(3) dopamine receptor (Homo sapiens), P35462; max activation, %; AID 652048, 2013; D3R DiscoveRx beta-arrestin cells, luminescence, 90 min; 410,000 compounds, 0.58% hits; in the data active = max activation above about 30%; note: 0% is about no effect
# Target sequence (P35462 whole entry, looked up): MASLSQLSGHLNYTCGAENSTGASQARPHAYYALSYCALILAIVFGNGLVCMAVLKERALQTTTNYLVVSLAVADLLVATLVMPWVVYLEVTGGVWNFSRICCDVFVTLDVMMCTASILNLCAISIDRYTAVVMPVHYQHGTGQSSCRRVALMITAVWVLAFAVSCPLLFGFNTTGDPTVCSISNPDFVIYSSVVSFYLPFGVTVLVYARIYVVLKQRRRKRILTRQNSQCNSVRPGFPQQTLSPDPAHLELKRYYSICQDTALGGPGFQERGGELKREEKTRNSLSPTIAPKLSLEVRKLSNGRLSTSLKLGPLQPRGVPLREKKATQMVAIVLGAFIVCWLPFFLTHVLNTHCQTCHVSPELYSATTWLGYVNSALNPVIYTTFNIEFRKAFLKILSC
#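 Agonist mode: compounds and dopamine controls were applied to plated cells for 90 min at 37 degrees C after an overnight attachment at 1500 cells/well. Luminescent read-out followed 30 - 60 minutes at room temperature with DiscoveRx detection reagent.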
# D3 antag: qHTS of D3 Dopamine Receptor Antagonist: qHTS; max response, negative = inhibition, %; D3R cells, DiscoveRx beta-arrestin luminescence, antagonist mode; stronger effect = lower value; 360,000 compounds, 2.5% hits; AID 652054, 2013; in the data active = max response below about -50%; inconclusive = no clear call, values can overlap the other calls; note: % is set by controls: 0 for no effect and ±100 for the full control effect
#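 Cells plated overnight at 1500 cells/well, then exposed to library compounds with dopamine controls for 90 minutes at 37 degrees C. DiscoveRx reagent added for 30–60 minutes at room temperature; luminescence read, quantitative HTS format.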
# SW480 rerep: A quantitative high throughput screen for small molecules that induce DNA re-replication in SW480 colon adenocarcinoma cells. Potency, µM (titrated, usually from 46.1 µM), for inactives: at the top dose re-replication activation, actives largely listed as activators. SW480 DNA re-replication, Hoechst DNA content imaging, 48 h. 340,000 compounds, 1.8% hits; note: potency is the fitted concentration of half-maximal effect; % of control where 0% means no effect; nearly all actives have a fitted effect of over 55% in size
#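 Readout is total intensity of Hoechst-stained nuclei, excited at 405 nm and collected at 500-530 nm. Compound treatment lasted 48 hr at 37 C in 5% CO2 before staining.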
# KB-3-1 tox: qHTS assay for MDR1-selective chemotherapeutics: Primary screen using the parental adenocarcinoma cell KB-3-1; KB-3-1 viability, CellTiter-Glo ATP luminescence, 72 h; 400,000 compounds, 1.4% hits; Potency, µM (titrated, usually from 46.1 µM), actives largely listed as cytotoxic; note: potency is the fitted concentration of half-maximal effect; % is set by controls: 0 for no effect and ±100 for the full control effect; nearly all actives have a fitted effect of over 60% in size
#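 KB-3-1 parental drug-naive adenocarcinoma cells in DMEM/10% FBS, incubated 72 h at 37 C with pin-transferred compounds across a concentration series. Viability by CellTiter-Glo luminescence; concentration-response curves fitted after normalization.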
# KB-V1 MDR tox: qHTS assay for MDR1-selective chemotherapeutics: Primary screen using the drug-selected MDR subline cells KB-V1; Potency, µM (highest dose often 46.1 µM), usual class: cytotoxic; KB-V1 MDR cells viability, CellTiter-Glo, 72 h; 400,000 compounds, 3.4% hits; note: potency is the fitted concentration of half-maximal effect; % is set by controls: 0 for no effect and ±100 for the full control effect; nearly all actives have a fitted effect of over 60% in size
#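 Cytotoxicity via CellTiter-Glo luminescence after 72 h compound exposure at 37 degrees C. Cells: drug-selected KB-V1 line, DMEM phenol-red free plus 10% FBS. Compounds tested at multiple concentrations; normalized data fitted to concentration-effect curves.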
# MCF10A rereplic: A quantitative high throughput screen for small molecules that induce DNA re-replication in MCF 10a normal breast cells; MCF 10A DNA re-replication, Hoechst nuclear intensity, 48 h; Potency, µM (titrated, usually from 46.1 µM), without a hit: at the highest dose activity, positive = re-replication, hits mostly activators; 350,000 compounds, 2.9% hits; AID 624296, 2012; note: potency is the fitted concentration of half-maximal effect; % of control where 0% means no effect; nearly all actives have a fitted effect of over 50% in size
# Numbers without * were called inactive; i = inactive; ? = inconclusive; . = not tested or not shown; [ ] = dose if it differs, or a comment. Unless noted, calls come from the whole dose curve; as a rule, active = well fitted curve in the direction sought with a large enough effect; inconclusive = small, poorly fitted or top-dose-only effect, or another doubt; inactive = no such curve, though single readings can be large; an effect the other way counts as inactive or inconclusive.
SMILES,DRD3 agonist,D3 antag,SW480 rerep,KB-3-1 tox,KB-V1 MDR tox,MCF10A rereplic
COc1ccc(OC)c(NC(=O)CS(=O)(=O)c2ccccc2)c1,6.8,13.5,-4.2%,i,18.4µM*,-0.8%
COc1ccc2[nH]c(=O)c(CNc3cccc(C)c3)cc2c1,0.5,0.0,1.1%,?,5.8µM*,9.0%
Cc1cccc(NC(=O)CSc2nc(=O)n(Cc3cccnc3)c3c2CCC3)c1C,5.2,.,.,i,i,.
Cc1ccccc1COn1nnc2ccc(S(=O)(=O)N3CCOCC3)cc21,-0.1,-51.5*,-3.4%,i,i,8.9%
COc1cccc(CN2CCC2(C)C(=O)Nc2cccc(Oc3ccccc3)c2)c1F (centres undefined),4.2,13.7,.,?,7.31µM*,.
Cc1ccc(N=C2C(=O)Nc3c(C)cccc32)cc1,-11.9,20.2,-1.5%,i,i,-8.8%
CSc1ccc(S(=O)(=O)Nc2ccc(F)cc2)cc1,-6.3,-27.4,-0.6%,?,i,4.5%
COc1ccc2[nH]c(=O)c(CNC3CCCCC3)cc2c1,-16.9,-0.1,-2.9%[9.22 µM],i,i,2.9%
CCOc1ccccc1C(=O)NCc1ccc2c(c1)CCN2C(C)=O,-5.5,.,.,.,.,.
CCCn1nc(NC(=O)c2cccc(Cl)c2)c2cc3cccc(C)c3nc21,2.5,.,.,i,?,.
Cc1ccc(Cl)cc1N1CCN(C(=O)CSc2nnc3n2C(C)(C)Cc2ccccc2-3)CC1,45.3*,?,5.0%,?,11.6µM*,13µM*
O=C(OCC(=O)c1c[nH]c2ccccc12)c1ccco1,-5.1,-9.7,-2.0%,i,i,-4.4%
Cc1ccccc1N1CCN(Cc2ccc([N+](=O)[O-])o2)CC1,-21.2,-2.9,-2.8%,i,i,0.0%
CC12CN3CC(C)(CN(C1)C3c1ccc3c(c1)OCO3)C2=O (centres undefined),3.6,0.3,-11.7%,i,i,-2.7%
CSc1ccccc1NS(=O)(=O)c1ccc2c(c1)OCCO2,-0.5,-85.2*,-8.6%,i,20.6µM*,6.9%
Cc1nc2c(-c3ccccc3)c(C)[nH]n2c(=O)c1Cc1ccccc1,0.3,8.3,?,?,?,?
COc1ccc(C)cc1-n1cnc2cc(C(=O)NC3CCCCCC3)ccc21,-15.5,.,.,i,?,.
CCN(C(=O)c1coc(=O)c2ccccc12)c1ccccc1C,2.8,.,.,i,i,.
CC(C)(C)c1ccc(C(=O)C[n+]2ccccc2Cl)cc1,.,.,.,i,i,.
NC(=S)N/N=C/c1coc2c(ccc3ccccc32)c1=O,0.4,-18.8,15.6%,6.51µM*,5.17µM*,-4.1%
CC1(C(=O)NCc2ccc(C(F)(F)F)cc2)CCN1C1Cc2ccccc2C1 (centres undefined),3.7,19.2,.,i,i,.
S=C(NN=Cc1ccccn1)N(Cc1ccccn1)Cc1ccccn1,4.0,0.0,5.8µM*,6.51µM*,?,13µM*
CCN1CCN(c2cc(C)c3cc(NC(=S)N4CCOCC4)ccc3n2)CC1,-18.8,3.6,16.4µM*,i,i,?
O=C(c1ccc(F)cc1)N1CCN=C1c1ccccc1,-6.2,8.6,13µM*,i,i,?
COc1ccc(N(CC(=O)NCCSCc2ccc(C)cc2)S(=O)(=O)c2ccccc2)cc1,2.9,58.8,3.0%,?,6.51µM*,?
SMILES,DRD3 agonist,D3 antag,SW480 rerep,KB-3-1 tox,KB-V1 MDR tox,MCF10A rereplic
CCCCNC(=O)CCn1c(=O)c2ccccc2n(Cc2cccc(Cl)c2)c1=O,6.9,.,.,i,i,.
C=CCn1c(SCc2c(C)noc2C)nc2sc3c(c2c1=O)CCCC3,-15.8,20.5,?,18.4µM*,23.1µM*,9.2µM*
CCC(C)NS(=O)(=O)c1ccc(NC(=O)C(Sc2ccccc2)c2ccccc2)cc1 (centres undefined),6.8,-29.9,?,?,16.4µM*,?
CCOc1ccc(CCNC(=O)CCCn2nc(C)c3sc4ccccc4c3c2=O)cc1OCC,4.4,.,.,i,i,.
Cc1cc(C)c2c(n1)nn1c(C)c(CCC(=O)Nc3cccc(C)c3C)c(C)nc21,-1.8,.,.,i,i,.
COc1cc(NS(=O)(=O)c2cc3c(cc2C)n(C)c(=O)c(=O)n3C)cc(OC)c1,3.8,.,.,i,i,.
COc1cc(Nc2nc(-c3ccccc3)c3cc(C)ccc3n2)cc(OC)c1OC,18.2,9.2,4.9%,?,20.6µM*,?
CCc1ccc(S(=O)(=O)Nc2nccs2)cc1,-8.0,-15.7,-1.4%,i,i,?
CCNc1cc(N2CCN(S(=O)(=O)c3ccc4c(c3)CCCC4)CC2)ccc1[N+](=O)[O-],4.4,8.4,2.6%,i,1.46µM*,17.6%
CC(C)CNS(=O)(=O)c1ccc(CCC(=O)NC2CCCC2)cc1,-14.8,-20.5,-61.4%,i,i,1.03µM*
O=C(Nc1cccc(C(F)(F)F)c1)c1cc(S(=O)(=O)N2CCCC2)c[nH]1,2.6,.,.,i,i,.
CN(C)S(=O)(=O)c1cccc(-c2cn3cc(Cl)ccc3n2)c1,-7.4,-16.3,-1.8%,i,16.4µM*,-5.5%
COc1cc(NS(=O)(=O)c2ccc(NC(=S)NC(=O)CC(C)C)cc2)nc(OC)n1,-8.2,-85.4*,-4.6%,i,i,7.7%
COc1ccccc1/C=C/CN1CCCC(CO)(Cc2cccc(Cl)c2)C1 (centres undefined),-14.3,-59.0*,?,i,i,?
CC(=O)Nc1ccc(Nc2ncnc3c2cnn3-c2cccc(C)c2)cc1,1.2,12.6,-9.0%,i,16.4µM*,7.8%
C=N[C@@H](C(=O)N[C@@H]1C(=O)N2[C@@H]1SC(C)(C)[C@@H]2C(=O)O)c1ccccc1,-5.6,.,.,.,.,.
COc1ccccc1Nc1ccc(NC(=O)c2cccc([N+](=O)[O-])c2C)cc1,1.0,-12.9,38.2%,18.4µM*,?,-1.3%
COC(=O)CC(=O)CSc1nc2cc(C(=O)NCC(C)C)ccc2c(=O)n1CCc1ccccc1,6.6,.,.,i,i,.
O=C(NCCCCCCCN1CCCCCCC1)C(C1CCCCC1)C1CCCCC1,-28.7,-64.6*,?,?,3.26µM*,2.0%
